Measured values published in publication PMC11006913.
Positions count from the first letter of the chain named.

Legend:
Experiment in all cases: PBM; 200 nM protein, PBS
Conditions in all cases: dsDNA, one strand shown
[1] = biological target: SHOX (Homo sapiens, UniProt O15266 103-189)
[2] = biological target: HOXC10 (Homo sapiens, UniProt Q9NYD6 254-340)
[3] = biological target: ALX1 (Homo sapiens, UniProt Q15699 118-204, L144V)
[4] = biological target: ALX3 (Homo sapiens, UniProt O95076 139-225, N203Q)
ALX3 (Homo sapiens, UniProt O95076 139-225, N203Q), sequence (O95076 139-225 N203Q): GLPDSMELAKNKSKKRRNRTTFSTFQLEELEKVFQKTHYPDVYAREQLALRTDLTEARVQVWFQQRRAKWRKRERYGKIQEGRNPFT

[5] = biological target: SHOX (Homo sapiens, UniProt O15266 103-189, R173C)
SHOX (Homo sapiens, UniProt O15266 103-189, R173C), sequence (O15266 103-189 R173C): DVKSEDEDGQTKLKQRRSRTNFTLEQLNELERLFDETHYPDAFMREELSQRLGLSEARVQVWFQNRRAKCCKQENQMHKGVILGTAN

[6] = biological target: ALX1 (Homo sapiens, UniProt Q15699 118-204, L144R)
ALX1 (Homo sapiens, UniProt Q15699 118-204, L144R), sequence (Q15699 118-204 L144R): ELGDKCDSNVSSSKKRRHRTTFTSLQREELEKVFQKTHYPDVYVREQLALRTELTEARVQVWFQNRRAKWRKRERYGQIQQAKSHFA

[7] = biological target: HOXC10 (Homo sapiens, UniProt Q9NYD6 254-340, K271E)
HOXC10 (Homo sapiens, UniProt Q9NYD6 254-340, K271E), sequence (Q9NYD6 254-340 K271E): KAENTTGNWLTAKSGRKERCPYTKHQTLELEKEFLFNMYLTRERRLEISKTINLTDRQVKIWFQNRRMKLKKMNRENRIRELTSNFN

[8] = biological target: ALX3 (Homo sapiens, UniProt O95076 139-225)
ALX3 (Homo sapiens, UniProt O95076 139-225), sequence (O95076 139-225): as the sequence (O95076 139-225 N203Q) above, with Q65N counted along it

[9] = biological target: ALX3 (Homo sapiens, UniProt O95076 139-225, L168Q)
ALX3 (Homo sapiens, UniProt O95076 139-225, L168Q), sequence (O95076 139-225 L168Q): as the sequence (O95076 139-225 N203Q) above, with L30Q, Q65N counted along it

[10] = biological target: ALX3 (Homo sapiens, UniProt O95076 139-225, L168V)
ALX3 (Homo sapiens, UniProt O95076 139-225, L168V), sequence (O95076 139-225 L168V): as the sequence (O95076 139-225 N203Q) above, with L30V, Q65N counted along it

[11] = biological target: ALX1 (Homo sapiens, UniProt Q15699 118-204)
ALX1 (Homo sapiens, UniProt Q15699 118-204), sequence (Q15699 118-204): as the sequence (Q15699 118-204 L144R) above, with R27L counted along it

[12] = biological target: ALX3 (Homo sapiens, UniProt O95076 139-225, N203S)
ALX3 (Homo sapiens, UniProt O95076 139-225, N203S), sequence (O95076 139-225 N203S): as the sequence (O95076 139-225 N203Q) above, with Q65S counted along it

[13] = biological target: HOXA2 (Homo sapiens, UniProt O43364 129-215, R185T)
HOXA2 (Homo sapiens, UniProt O43364 129-215, R185T), sequence (O43364 129-215 R185T): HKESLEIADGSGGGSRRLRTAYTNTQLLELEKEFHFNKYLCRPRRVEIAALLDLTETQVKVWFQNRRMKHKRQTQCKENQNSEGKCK

[14] = biological target: HOXA2 (Homo sapiens, UniProt O43364 129-215, R185K)
HOXA2 (Homo sapiens, UniProt O43364 129-215, R185K), sequence (O43364 129-215 R185K): as the sequence (O43364 129-215 R185T) above, with T57K counted along it

[15] = biological target: HOXA2 (Homo sapiens, UniProt O43364 129-215, Y150S)
HOXA2 (Homo sapiens, UniProt O43364 129-215, Y150S), sequence (O43364 129-215 Y150S): as the sequence (O43364 129-215 R185T) above, with Y22S, T57R counted along it

[16] = biological target: HOXA2 (Homo sapiens, UniProt O43364 129-215)
HOXA2 (Homo sapiens, UniProt O43364 129-215), sequence (O43364 129-215): as the sequence (O43364 129-215 R185T) above, with T57R counted along it

[17] = biological target: ALX4 (Homo sapiens, UniProt Q9H161 200-286)
ALX4 (Homo sapiens, UniProt Q9H161 200-286), sequence (Q9H161 200-286): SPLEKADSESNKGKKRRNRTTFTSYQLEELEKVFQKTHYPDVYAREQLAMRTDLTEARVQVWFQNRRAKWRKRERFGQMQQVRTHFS

[18] = biological target: ALX4 (Homo sapiens, UniProt Q9H161 200-286, Q225E)
ALX4 (Homo sapiens, UniProt Q9H161 200-286, Q225E), sequence (Q9H161 200-286 Q225E): as the sequence (Q9H161 200-286) above, with Q26E counted along it

[19] = biological target: T1, PAX4 (Homo sapiens, UniProt O43316 9-242, R200K)
T1 sequence: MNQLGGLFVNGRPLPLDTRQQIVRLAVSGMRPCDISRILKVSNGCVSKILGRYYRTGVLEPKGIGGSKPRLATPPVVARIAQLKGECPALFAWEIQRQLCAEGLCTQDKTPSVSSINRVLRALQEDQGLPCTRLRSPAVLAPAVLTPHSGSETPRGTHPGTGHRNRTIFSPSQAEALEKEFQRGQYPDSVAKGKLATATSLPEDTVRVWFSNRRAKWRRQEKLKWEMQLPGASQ

[20] = biological target: T2, PAX4 (Homo sapiens, UniProt O43316 9-242)
T2 sequence: T1 sequence with K192R

[21] = biological target: MSX2 (Homo sapiens, UniProt P35548 130-214, R199I)
MSX2 (Homo sapiens, UniProt P35548 130-214, R199I), sequence (P35548 130-214 R199I): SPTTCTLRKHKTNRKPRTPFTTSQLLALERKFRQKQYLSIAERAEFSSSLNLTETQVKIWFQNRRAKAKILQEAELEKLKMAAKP

[22] = biological target: T3, PAX4 (Homo sapiens, UniProt O43316 9-242, R200Q)
T3 sequence: T1 sequence with K192Q

[23] = biological target: PITX2 (Homo sapiens, UniProt Q99697 72-157)
[24] = biological target: T4, PAX4 (Homo sapiens, UniProt O43316 9-242, F177V)
T4 sequence: T1 sequence with F169V, K192R

[25] = biological target: MSX2 (Homo sapiens, UniProt P35548 130-214)
MSX2 (Homo sapiens, UniProt P35548 130-214), sequence (P35548 130-214): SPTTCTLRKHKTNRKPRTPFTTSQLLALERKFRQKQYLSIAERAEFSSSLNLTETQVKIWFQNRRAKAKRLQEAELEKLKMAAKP

[26] = biological target: T5, PAX4 (Homo sapiens, UniProt O43316 9-242, F177Y)
T5 sequence: T1 sequence with F169Y, K192R

[27] = biological target: MSX2 (Homo sapiens, UniProt P35548 130-214, F161Y)
MSX2 (Homo sapiens, UniProt P35548 130-214, F161Y), sequence (P35548 130-214 F161Y): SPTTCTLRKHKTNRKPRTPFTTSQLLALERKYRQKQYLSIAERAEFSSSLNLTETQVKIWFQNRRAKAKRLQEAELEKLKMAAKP

[28] = biological target: T6, PAX4 (Homo sapiens, UniProt O43316 9-242, R227W)
T6 sequence: T1 sequence with K192R, R219W

[29] = biological target: HESX1 (Homo sapiens, UniProt Q9UBX0 95-180, R109Q)
HESX1 (Homo sapiens, UniProt Q9UBX0 95-180, R109Q), sequence (Q9UBX0 95-180 R109Q): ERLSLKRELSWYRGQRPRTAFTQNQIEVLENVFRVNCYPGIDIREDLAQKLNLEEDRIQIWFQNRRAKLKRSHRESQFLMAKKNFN

[30] = biological target: PROP1 (Homo sapiens, UniProt O75360 56-141, R99H)
PROP1, sequence (O75360 56-141 R99H): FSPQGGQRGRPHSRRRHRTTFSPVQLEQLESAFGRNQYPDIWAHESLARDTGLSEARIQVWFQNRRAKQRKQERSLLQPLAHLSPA

[31] = biological target: HESX1 (Homo sapiens, UniProt Q9UBX0 95-180, P111T)
HESX1 (Homo sapiens, UniProt Q9UBX0 95-180, P111T), sequence (Q9UBX0 95-180 P111T): as the sequence (Q9UBX0 95-180 R109Q) above, with Q15R, P17T counted along it

[32] = biological target: HESX1 (Homo sapiens, UniProt Q9UBX0 95-180, F115L)
HESX1 (Homo sapiens, UniProt Q9UBX0 95-180, F115L), sequence (Q9UBX0 95-180 F115L): as the sequence (Q9UBX0 95-180 R109Q) above, with Q15R, F21L counted along it

ALX1 (Homo sapiens, UniProt Q15699 118-204, L144V), sequence (Q15699 118-204 L144V): as the sequence (Q15699 118-204 L144R) above, with R27V counted along it
SHOX (Homo sapiens, UniProt O15266 103-189), sequence (O15266 103-189): as the sequence (O15266 103-189 R173C) above, with C71R counted along it
HOXC10 (Homo sapiens, UniProt Q9NYD6 254-340), sequence (Q9NYD6 254-340): as the sequence (Q9NYD6 254-340 K271E) above, with E18K counted along it

Sequence: GCCTGCCC
- binding signal [1]: 7.04 upbm affinity estimate (log intensity, higher = more binding, comparable within an allelic series)
- binding signal [2]: 10.1 upbm affinity estimate (log intensity, higher = more binding, comparable within an allelic series)
- binding signal [3]: 6.56 upbm affinity estimate (log intensity, higher = more binding, comparable within an allelic series)
- binding signal [4]: 7.64 upbm affinity estimate (log intensity, higher = more binding, comparable within an allelic series)
- binding signal [5]: 7.13 upbm affinity estimate (log intensity, higher = more binding, comparable within an allelic series)
- binding signal [6]: 6.58 upbm affinity estimate (log intensity, higher = more binding, comparable within an allelic series)
- binding signal [7]: 10 upbm affinity estimate (log intensity, higher = more binding, comparable within an allelic series)
- binding signal [8]: 7.67 upbm affinity estimate (log intensity, higher = more binding, comparable within an allelic series)
- binding signal [9]: 7.69 upbm affinity estimate (log intensity, higher = more binding, comparable within an allelic series)
- binding signal [10]: 7.69 upbm affinity estimate (log intensity, higher = more binding, comparable within an allelic series)
- binding signal [11]: 6.62 upbm affinity estimate (log intensity, higher = more binding, comparable within an allelic series)
- binding signal [12]: 7.72 upbm affinity estimate (log intensity, higher = more binding, comparable within an allelic series)

Sequence: CGCCCGAC
- binding signal [1]: 7.09 upbm affinity estimate (log intensity, higher = more binding, comparable within an allelic series)
- binding signal [13]: 7.5 upbm affinity estimate (log intensity, higher = more binding, comparable within an allelic series)
- binding signal [5]: 7.2 upbm affinity estimate (log intensity, higher = more binding, comparable within an allelic series)
- binding signal [14]: 10.3 upbm affinity estimate (log intensity, higher = more binding, comparable within an allelic series)
- binding signal [15]: 10.6 upbm affinity estimate (log intensity, higher = more binding, comparable within an allelic series)
- binding signal [16]: 7.16 upbm affinity estimate (log intensity, higher = more binding, comparable within an allelic series)

Sequence: CCCTCCCG
- binding signal [1]: 6.94 upbm affinity estimate (log intensity, higher = more binding, comparable within an allelic series)
- binding signal [17]: 8.02 upbm affinity estimate (log intensity, higher = more binding, comparable within an allelic series)
- binding signal [18]: 8.18 upbm affinity estimate (log intensity, higher = more binding, comparable within an allelic series)
- binding signal [5]: 7.03 upbm affinity estimate (log intensity, higher = more binding, comparable within an allelic series)

Sequence: ACTGGGGG
- binding signal [1]: 7.05 upbm affinity estimate (log intensity, higher = more binding, comparable within an allelic series)
- binding signal [19]: 8.98 upbm affinity estimate (log intensity, higher = more binding, comparable within an allelic series)
- binding signal [20]: 9.06 upbm affinity estimate (log intensity, higher = more binding, comparable within an allelic series)
- binding signal [21]: 9.43 upbm affinity estimate (log intensity, higher = more binding, comparable within an allelic series)
- binding signal [3]: 6.32 upbm affinity estimate (log intensity, higher = more binding, comparable within an allelic series)
- binding signal [22]: 9.22 upbm affinity estimate (log intensity, higher = more binding, comparable within an allelic series)
- binding signal [23]: 7.95 upbm affinity estimate (log intensity, higher = more binding, comparable within an allelic series)
- binding signal [5]: 7.08 upbm affinity estimate (log intensity, higher = more binding, comparable within an allelic series)
- binding signal [6]: 6.52 upbm affinity estimate (log intensity, higher = more binding, comparable within an allelic series)
- binding signal [24]: 9.12 upbm affinity estimate (log intensity, higher = more binding, comparable within an allelic series)
- binding signal [25]: 9.41 upbm affinity estimate (log intensity, higher = more binding, comparable within an allelic series)
- binding signal [26]: 9.07 upbm affinity estimate (log intensity, higher = more binding, comparable within an allelic series)
- binding signal [27]: 9.45 upbm affinity estimate (log intensity, higher = more binding, comparable within an allelic series)
- binding signal [28]: 9.15 upbm affinity estimate (log intensity, higher = more binding, comparable within an allelic series)
- binding signal [11]: 6.23 upbm affinity estimate (log intensity, higher = more binding, comparable within an allelic series)

Sequence: AATTAGGG
- binding signal [1]: 11.7 upbm affinity estimate (log intensity, higher = more binding, comparable within an allelic series)
- binding signal [19]: 11.6 upbm affinity estimate (log intensity, higher = more binding, comparable within an allelic series)
- binding signal [20]: 12.2 upbm affinity estimate (log intensity, higher = more binding, comparable within an allelic series)
- binding signal [3]: 11.4 upbm affinity estimate (log intensity, higher = more binding, comparable within an allelic series)
- binding signal [22]: 11.8 upbm affinity estimate (log intensity, higher = more binding, comparable within an allelic series)
- binding signal [5]: 9.29 upbm affinity estimate (log intensity, higher = more binding, comparable within an allelic series)
- binding signal [6]: 10.8 upbm affinity estimate (log intensity, higher = more binding, comparable within an allelic series)
- binding signal [24]: 10.3 upbm affinity estimate (log intensity, higher = more binding, comparable within an allelic series)
- binding signal [26]: 10.8 upbm affinity estimate (log intensity, higher = more binding, comparable within an allelic series)
- binding signal [29]: 8.69 upbm affinity estimate (log intensity, higher = more binding, comparable within an allelic series)
- binding signal [30]: 10.9 upbm affinity estimate (log intensity, higher = more binding, comparable within an allelic series)
- binding signal [31]: 10.1 upbm affinity estimate (log intensity, higher = more binding, comparable within an allelic series)
- binding signal [28]: 10.8 upbm affinity estimate (log intensity, higher = more binding, comparable within an allelic series)
- binding signal [11]: 12 upbm affinity estimate (log intensity, higher = more binding, comparable within an allelic series)

Sequence: AATTAGAC
- binding signal [1]: 11.4 upbm affinity estimate (log intensity, higher = more binding, comparable within an allelic series)
- binding signal [19]: 11.7 upbm affinity estimate (log intensity, higher = more binding, comparable within an allelic series)
- binding signal [20]: 12.2 upbm affinity estimate (log intensity, higher = more binding, comparable within an allelic series)
- binding signal [22]: 12 upbm affinity estimate (log intensity, higher = more binding, comparable within an allelic series)
- binding signal [5]: 9.23 upbm affinity estimate (log intensity, higher = more binding, comparable within an allelic series)
- binding signal [24]: 10.6 upbm affinity estimate (log intensity, higher = more binding, comparable within an allelic series)
- binding signal [26]: 11 upbm affinity estimate (log intensity, higher = more binding, comparable within an allelic series)
- binding signal [29]: 8.68 upbm affinity estimate (log intensity, higher = more binding, comparable within an allelic series)
- binding signal [32]: 7.81 upbm affinity estimate (log intensity, higher = more binding, comparable within an allelic series)
- binding signal [28]: 11 upbm affinity estimate (log intensity, higher = more binding, comparable within an allelic series)

Sequence: CGGACAGC
- binding signal [1]: 7.13 upbm affinity estimate (log intensity, higher = more binding, comparable within an allelic series)
- binding signal [19]: 9.47 upbm affinity estimate (log intensity, higher = more binding, comparable within an allelic series)
- binding signal [20]: 9.43 upbm affinity estimate (log intensity, higher = more binding, comparable within an allelic series)
- binding signal [21]: 9.52 upbm affinity estimate (log intensity, higher = more binding, comparable within an allelic series)
- binding signal [3]: 6.29 upbm affinity estimate (log intensity, higher = more binding, comparable within an allelic series)
- binding signal [22]: 9.47 upbm affinity estimate (log intensity, higher = more binding, comparable within an allelic series)
- binding signal [5]: 7.17 upbm affinity estimate (log intensity, higher = more binding, comparable within an allelic series)
- binding signal [6]: 6.43 upbm affinity estimate (log intensity, higher = more binding, comparable within an allelic series)
- binding signal [24]: 9.4 upbm affinity estimate (log intensity, higher = more binding, comparable within an allelic series)
- binding signal [25]: 9.55 upbm affinity estimate (log intensity, higher = more binding, comparable within an allelic series)
- binding signal [26]: 9.46 upbm affinity estimate (log intensity, higher = more binding, comparable within an allelic series)
- binding signal [27]: 9.53 upbm affinity estimate (log intensity, higher = more binding, comparable within an allelic series)
- binding signal [28]: 9.46 upbm affinity estimate (log intensity, higher = more binding, comparable within an allelic series)
- binding signal [11]: 6.5 upbm affinity estimate (log intensity, higher = more binding, comparable within an allelic series)
